Compounds without any hit were thinned out: in the full panel of roughly 83,000, 20% have a hit.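 Each cell line was grown in a 96-well plate and treated with one concentration of compound for 48 hours. Values below 10 were considered active.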 A number with no mark means an inactive call. Calls of active or inactive are those of the source.

Test systems include DU-145 prostate; K-562 leukemia; MALME-3M melanoma; MDA-MB-231 breast; RXF 393 renal; SF-268 CNS; SF-295 CNS; SF-539 CNS; UACC-257 melanoma; M14 melanoma; HCT-15 colon; SNB-75 CNS; SNB-19 CNS; PC-3 prostate; SK-MEL-5 melanoma; UACC-62 melanoma; LOX IMVI melanoma; SK-MEL-28 melanoma; HT29 colon; U251 CNS.
Test in all cases: NCI-60 one-dose screen, 48 h (100 = growth as untreated, 0 = no growth, -100 = all killed)
Holding throughout (settings): 10 µM unless noted

On to `Cc1cc(Cl)c2c(Cl)ccc(Cl)c2n1`, for which the growth in the assay on DU-145 prostate was 112%; in the assay on K-562 leukemia it was 97.6%; in the assay on MALME-3M melanoma, 105%; in the assay with MDA-MB-231 breast it was 119%; in the assay on RXF 393 renal it was 118%; in the assay with SF-268 CNS it was 99.1%. Also, the growth is 96.9% with SF-295 CNS; 97.5% with SF-539 CNS; 102% in the assay on UACC-257 melanoma; 101% with M14 melanoma; 95.4% in the assay with HCT-15 colon; 95.5% in the assay with SNB-75 CNS. Also, the growth was 107% in the assay with SNB-19 CNS; 96.3% with PC-3 prostate; 102% in the assay on SK-MEL-5 melanoma; 105% in the assay with UACC-62 melanoma; 103% with LOX IMVI melanoma; 113% with SK-MEL-28 melanoma.
Regarding `COc1ccc(-c2c(-c3cc4c(c(OC)c3OC)OCO4)noc2N)cc1`, the growth is 12.2% in the assay with DU-145 prostate; 16.1% with K-562 leukemia; 56.7% in the assay with MALME-3M melanoma; 48.7% in the assay on MDA-MB-231 breast; -13.6% (active) in the assay on RXF 393 renal; 45.8% with SF-268 CNS. The growth was 2.69% (active) in the assay on SF-295 CNS; 1.11% (active) in the assay on SF-539 CNS; 66.8% in the assay on UACC-257 melanoma; 12.6% with M14 melanoma; 27% in the assay with HCT-15 colon; 22.8% in the assay on SNB-75 CNS. In addition, the growth in the assay on SNB-19 CNS is 40.6%; in the assay with PC-3 prostate, 12.2%; in the assay with SK-MEL-5 melanoma, 16.5%; in the assay with UACC-62 melanoma, 37.5%; with LOX IMVI melanoma, 43.7%; in the assay with SK-MEL-28 melanoma, 49.7%.
With `FC(F)(F)c1ccc2c(c1)n1cnnc1c1nncn21`, the growth in the assay on DU-145 prostate was 118%; in the assay with K-562 leukemia, 100%; in the assay with MALME-3M melanoma, 106%; with MDA-MB-231 breast, 104%; with RXF 393 renal it was 104%; in the assay on SF-268 CNS, 117%. The growth in the assay with SF-295 CNS is 89.2%; in the assay on SF-539 CNS, 114%; in the assay on M14 melanoma, 114%; with HCT-15 colon it was 111%; in the assay with HT29 colon, 107%; with SNB-75 CNS, 103%. The growth in the assay with SNB-19 CNS was 107%; with PC-3 prostate it was 98.3%; in the assay on SK-MEL-5 melanoma it was 98.7%; in the assay with UACC-62 melanoma, 110%; in the assay on SK-MEL-28 melanoma, 115%.
On to `O=c1[nH]c(-c2ccccn2)nc2sc3c(c12)CCCCCC3`, for which the growth was 48.8% with DU-145 prostate; 20.4% in the assay with K-562 leukemia; 61.9% with MALME-3M melanoma; 49.3% in the assay with MDA-MB-231 breast; 50.7% in the assay with RXF 393 renal; 40.6% with SF-268 CNS. For the same compound, the growth is -6% (active) with SF-295 CNS; 61.7% in the assay on SF-539 CNS; 46.1% with M14 melanoma; 27.9% with HCT-15 colon; 49% in the assay on HT29 colon; 64.8% in the assay with SNB-75 CNS. In addition, the growth in the assay on U251 CNS is 22.5%; in the assay on PC-3 prostate, 41.1%; in the assay with UACC-62 melanoma, 45.6%; in the assay on LOX IMVI melanoma, 29.7%; with SK-MEL-28 melanoma it was 40.1%.
Take `COc1ccc(NS(=O)(=O)c2ccc(-c3cnc(C4CC4)o3)cc2)cc1`: the growth in the assay on DU-145 prostate was 81.2%; in the assay with K-562 leukemia, 22.8%; with MALME-3M melanoma, 58.3%; in the assay on MDA-MB-231 breast it was 69.7%; in the assay on RXF 393 renal, 83.9%; in the assay on SF-268 CNS, 73.2%. In addition, the growth in the assay with SF-295 CNS is 50%; with SF-539 CNS it was 65.2%; in the assay on UACC-257 melanoma, 72.5%; in the assay on M14 melanoma, 40.9%; with HCT-15 colon, 29.7%; in the assay with SNB-75 CNS, 44.9%. Moreover, the growth was 67.8% in the assay with SNB-19 CNS; 67% in the assay with PC-3 prostate; 49.4% in the assay on UACC-62 melanoma; 50.8% in the assay on LOX IMVI melanoma; 66.3% with SK-MEL-28 melanoma.
As for `O=[N+]([O-])c1cc2c(cc1Br)C1C(C3C2C(Cl)(Cl)C(Cl)=C(Cl)C3(Cl)Cl)C(Cl)(Cl)C(Cl)=C(Cl)C1(Cl)Cl` (configuration not stated), the growth was 108% in the assay with DU-145 prostate; 105% with K-562 leukemia; 80.8% in the assay on MALME-3M melanoma; 108% in the assay with MDA-MB-231 breast; 96.9% in the assay with RXF 393 renal; 102% in the assay on SF-268 CNS. Moreover, the growth was 95.8% in the assay on SF-295 CNS; 94.9% with SF-539 CNS; 92.9% in the assay with UACC-257 melanoma; 90.6% with M14 melanoma; 103% in the assay with HCT-15 colon; 85.8% in the assay on SNB-75 CNS. Besides, the growth with SNB-19 CNS was 106%; in the assay on PC-3 prostate, 85.1%; in the assay on SK-MEL-5 melanoma, 102%; in the assay with UACC-62 melanoma, 87.1%; in the assay with LOX IMVI melanoma, 91.9%; in the assay on SK-MEL-28 melanoma, 102%.
Turning to `CCOC(=O)C1=C(C)N2C(=NC3=C(CCCC/C3=C\c3ccccc3)C2c2ccccc2)S1` (configuration not stated), the growth was 105% with DU-145 prostate; 99.2% in the assay on K-562 leukemia; 86.7% in the assay with MALME-3M melanoma; 107% in the assay on MDA-MB-231 breast; 88.3% in the assay on RXF 393 renal; 99.2% with SF-268 CNS. In addition, the growth in the assay with SF-295 CNS is 74%; in the assay on SF-539 CNS, 99.3%; with M14 melanoma, 95.9%; with HCT-15 colon it was 96.9%; in the assay on HT29 colon it was 84.4%; in the assay with SNB-75 CNS, 96.9%. The growth in the assay with U251 CNS is 98.3%; with PC-3 prostate, 87.6%; with UACC-62 melanoma it was 85.5%; in the assay on LOX IMVI melanoma, 100%; with SK-MEL-28 melanoma, 98%.
For `Nc1nc(N)c(N=Nc2c(Br)cc(S(N)(=O)=O)cc2Br)c(N)n1`, the growth with DU-145 prostate is 109%; in the assay on K-562 leukemia it was 51.1%; in the assay with MALME-3M melanoma it was 111%; in the assay with MDA-MB-231 breast it was 105%; in the assay on RXF 393 renal, 107%; in the assay with SF-268 CNS, 100%. For the same compound, the growth is 94.9% in the assay with SF-295 CNS; 112% in the assay on SF-539 CNS; 98.7% in the assay with UACC-257 melanoma; 87.8% with M14 melanoma; 114% in the assay on HCT-15 colon; 90.6% in the assay with SNB-75 CNS. For the same compound, the growth was 97.5% with SNB-19 CNS; 95.1% in the assay on PC-3 prostate; 98.2% in the assay on SK-MEL-5 melanoma; 91.8% in the assay on UACC-62 melanoma; 99.5% with SK-MEL-28 melanoma.
With `O=C(COc1cccc(/C=C2\COc3ccccc3C2=O)c1)c1ccccc1`, the growth in the assay on DU-145 prostate is 101%; with K-562 leukemia, 17.1%; in the assay on MALME-3M melanoma, 90%; with MDA-MB-231 breast it was 83.8%; in the assay with RXF 393 renal, 69.5%; in the assay with SF-268 CNS it was 88.7%. For the same compound, the growth in the assay on SF-295 CNS is 115%; with SF-539 CNS, 90.4%; in the assay with UACC-257 melanoma, 72.9%; in the assay on M14 melanoma it was 60.9%; in the assay with HCT-15 colon it was 33.1%; with SNB-75 CNS, 71%. Further, the growth is 100% in the assay with SNB-19 CNS; 60.9% in the assay with U251 CNS; 47.7% in the assay with SK-MEL-5 melanoma; 59.4% in the assay on UACC-62 melanoma; 23.7% with LOX IMVI melanoma; 97.2% with SK-MEL-28 melanoma.
